From PubChem BioAssay (NCI)
This is part of a sample that, as a whole, favours compounds with a hit. Of some 79,000 tested, about 15% had one in any assay. Activity calls are given as the source filed them. Cut-off read from the data, not from the text of the source: active = growth inhibition above about 70%; inactive = the rest.

Columns and labels:
[1] = NCI Yeast Anticancer Drug Screen. Data for the mec2-1 strain (AID 157); details: S. cerevisiae mec2-1 strain, stronger effect = higher value
Method in brief: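 Growth inhibition is read against vehicle-treated controls after compound exposure of the mec2-1 yeast strain, which is defective in DNA damage repair or cell cycle control.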

[2] = NCI Yeast Anticancer Drug Screen. Data for the rad14 strain (AID 159);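 note: 0% = growth of vehicle-treated control cultures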; details: S. cerevisiae rad14 strain growth inhibition, stronger effect = higher value
Method in brief: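 Inhibition of growth is reported for a repair-deficient yeast mutant following compound treatment, calculated relative to cultures that received vehicle.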

[3] = NCI Yeast Anticancer Drug Screen. Data for the sgs1 mgt1 strain (AID 161);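 note: 0% = growth of cultures given vehicle only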; details: S. cerevisiae sgs1 mgt1 strain, stronger effect = higher value
Method in brief: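 Yeast cells carrying a defined DNA-repair defect were exposed to test compounds. Growth inhibition was measured relative to vehicle-treated controls.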

[4] = NCI Yeast Anticancer Drug Screen. Data for the CLN2oe strain (AID 163);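 note: 0% = growth of vehicle-only control cultures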; details: S. cerevisiae CLN2oe strain, stronger effect = higher value
Method in brief: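 Compound-treated yeast; growth vs vehicle ctrl = % inhibition. Genetically altered strain (cell-cycle control).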

[5] = NCI Yeast Anticancer Drug Screen. Data for the cln2 rad14 strain (AID 165);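 note: 0% = growth equal to vehicle treated cultures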; details: S. cerevisiae cln2 rad14 strain, stronger effect = higher value
Method in brief: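 Growth inhibition, relative to vehicle-treated controls, is the read-out. The test organism is a yeast strain with defined genetic alterations, cln2 rad14.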

[6] = NCI Yeast Anticancer Drug Screen. Data for the bub3 strain (AID 167); details: S. cerevisiae bub3 mutant strain, stronger effect = higher value
Method in brief: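 Mutant yeast screening strain plus compound; vehicle-treated cultures serve as the 0% inhibition reference.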

[7] = NCI Yeast Anticancer Drug Screen. Data for the wt2 strain (AID 169); details: S. cerevisiae wt2 strain growth inhibition, stronger effect = higher value
Method in brief: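 Compound exposure of yeast; growth compared with vehicle controls; inhibition reported.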

[8] = NCI Yeast Anticancer Drug Screen. Data for the mlh1 strain (AID 171);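 note: 0% = growth of vehicle-treated control cultures of the same strain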; details: S. cerevisiae mlh1 strain growth inhibition, stronger effect = higher value
Method in brief: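 Compounds are applied to a genetically altered yeast strain, and its growth is compared with that of vehicle-treated cultures to give percent inhibition.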

[9] = NCI Yeast Anticancer Drug Screen. Data for the sgs1 strain (AID 173);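 note: 0% = growth of vehicle-only control cultures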; details: S. cerevisiae sgs1 mutant, stronger effect = higher value
Method in brief: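 Compounds applied to genetically altered yeast; growth compared with vehicle-treated cultures to give % inhibition.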

[10] = NCI Yeast Anticancer Drug Screen. Data for the mlh1 rad18 strain (AID 175); details: S. cerevisiae mlh1 rad18 strain growth inhibition, stronger effect = higher value
Method in brief: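 Cells of a genetically altered yeast strain, deficient in DNA damage repair, were treated with compound. Their growth was then compared with that of vehicle-treated cultures to give inhibition.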

[11] = NCI Yeast Anticancer Drug Screen. Data for the rad18 strain (AID 177); details: S. cerevisiae rad18 mutant growth inhibition, stronger effect = higher value
Method in brief: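 Compounds are applied to a repair-deficient yeast strain, and growth is compared with that of vehicle-treated cultures to give percent inhibition.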

[12] = NCI Yeast Anticancer Drug Screen. Data for the rad52 strain (AID 147);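 note: 0% = growth of vehicle-treated control cultures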; details: S. cerevisiae rad52 mutant growth inhibition, stronger effect = higher value
Method in brief: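 DNA repair-defective yeast; compound exposure; growth scored against vehicle controls.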

[13] = NCI Yeast Anticancer Drug Screen. Data for the wt1 strain (AID 149);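 note: 0% = growth of vehicle-treated wt1 cultures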; details: S. cerevisiae wt1 strain (SPY 50644) growth inhibition, stronger effect = higher value
Method in brief: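 Each compound is tested on wt1 yeast and the loss of growth versus vehicle gives the inhibition value.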

[14] = NCI Yeast Anticancer Drug Screen. Data for the rad50EPP+ strain (AID 151);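 note: 0% = growth of vehicle-treated control cultures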; details: S. cerevisiae rad50 mutant strain, stronger effect = higher value
Method in brief: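 rad50EPP+ yeast treated with test compounds. Readout: growth vs vehicle control.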

[15] = NCI Yeast Anticancer Drug Screen. Data for the mgt1 strain (AID 153); details: S. cerevisiae mgt1 mutant growth inhibition, stronger effect = higher value
Method in brief: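 Growth inhibition relative to vehicle controls was scored for the mgt1 yeast strain after compound exposure.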

[16] = NCI Yeast Anticancer Drug Screen. Data for the rad50 strain (AID 155);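 note: 0% = growth of vehicle-only cultures of the same strain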; details: S. cerevisiae rad50 strain growth inhibition, stronger effect = higher value
Method in brief: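 Vehicle-treated cultures provide the reference for the growth inhibition reported for compound-exposed, repair-deficient yeast.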

[17] = at 5.0 µM (retest, dose inferred, filed as 0.5)
[18] = at 50.0 µM (retest, dose inferred, filed as 5.0)

Measured: growth inhibition

O=C1Nc2ccc(Br)cc2C1=Nc1ccc(Cl)cc1
active: [1]; [17] 77% | [1]; [18] 100% | [3]; [18] 71% | [6]; [18] 86% | [6]; at 50.0 µM 83.4% | [6]; at 100.0 µM 81% | [10]; [18] 100%
inactive: [1]; at 11.0 µM -64% | [1]; at 33.0 µM -1% | [1]; at 50.0 µM 54.5% | [1]; at 100.0 µM 57% | [2]; at 1.2 µM -52% | [2]; at 3.7 µM -62% | [2]; at 11.0 µM -46% | [2]; at 33.0 µM -8% | [2]; at 100.0 µM 34% | [3]; [17] 8% | [3]; at 50.0 µM 53.4% | [4]; at 1.2 µM 2% | [4]; at 3.7 µM 1% | [4]; at 11.0 µM 20% | [4]; at 33.0 µM 24% | [4]; at 100.0 µM 52% | [5]; [17] 36% | [5]; [18] 54% | [5]; at 50.0 µM 34% | [6]; at 1.2 µM -38% | [6]; at 3.7 µM -26% | [6]; [17] 28% | [6]; at 11.0 µM -11% | [6]; at 33.0 µM 29% | [7]; at 1.2 µM -20% | [7]; at 3.7 µM -12% | [7]; at 11.0 µM -10% | [7]; at 33.0 µM 14% | [7]; at 100.0 µM 47% | [8]; at 1.2 µM -16% | [8]; at 3.7 µM -24% | [8]; at 11.0 µM -3% | [8]; at 33.0 µM 8% | [8]; at 100.0 µM 46% | [9]; at 1.2 µM -25% | [9]; at 3.7 µM -27% | [9]; at 11.0 µM 3% | [9]; at 33.0 µM 33% | [9]; at 100.0 µM 54% | [10]; [17] 67% | [10]; at 50.0 µM 58.5% | [11]; at 1.2 µM -24% | [11]; at 3.7 µM -13% | [11]; at 11.0 µM 2% | [11]; at 33.0 µM 32% | [11]; at 100.0 µM 60%

Nc1ccc2c(c1)C(=O)c1c(F)cccc1-2
inactive: [12]; at 1.2 µM -3% | [12]; at 3.7 µM 5% | [12]; at 11.0 µM 17% | [12]; at 33.0 µM 69% | [13]; at 1.2 µM -6% | [13]; at 3.7 µM -6% | [13]; at 11.0 µM -6% | [13]; at 33.0 µM -2% | [13]; at 100.0 µM 50% | [14]; at 1.2 µM 5% | [14]; at 3.7 µM 21% | [14]; at 11.0 µM 53% | [15]; at 1.2 µM -1% | [15]; at 3.7 µM -2% | [15]; at 11.0 µM 1% | [15]; at 33.0 µM 13% | [16]; at 1.2 µM -4% | [16]; at 3.7 µM 11% | [16]; [17] -129% | [16]; at 11.0 µM 30% | [1]; at 1.2 µM 3% | [1]; at 3.7 µM 2% | [1]; [17] -48% | [1]; at 11.0 µM 18% | [1]; at 33.0 µM 13% | [1]; [18] -25% | [1]; at 50.0 µM 38.6% | [1]; at 100.0 µM 67% | [2]; at 1.2 µM 2% | [2]; at 3.7 µM 7% | [2]; at 11.0 µM 16% | [2]; at 33.0 µM 27% | [3]; [17] -70% | [3]; [18] -28% | [3]; at 50.0 µM 15.5% | [4]; at 1.2 µM -1% | [4]; at 3.7 µM 4% | [4]; at 11.0 µM 8% | [4]; at 33.0 µM 14% | [4]; at 100.0 µM 32% | [5]; [17] -55% | [5]; [18] -41% | [5]; at 50.0 µM 21.9% | [6]; at 1.2 µM -11% | [6]; at 3.7 µM -4% | [6]; [17] -60% | [6]; at 11.0 µM 1% | [6]; at 33.0 µM 12% | [6]; [18] -33% | [6]; at 50.0 µM 9% | [6]; at 100.0 µM 37% | [7]; at 1.2 µM -1% | [7]; at 3.7 µM 0% | [7]; at 11.0 µM 0% | [7]; at 33.0 µM 4% | [7]; at 100.0 µM 64% | [8]; at 1.2 µM 7% | [8]; at 3.7 µM -4% | [8]; at 11.0 µM 0% | [8]; at 33.0 µM 16% | [9]; at 1.2 µM -2% | [9]; at 3.7 µM 0% | [9]; at 11.0 µM 0% | [9]; at 33.0 µM 10% | [10]; [17] -120% | [10]; [18] -30% | [11]; at 1.2 µM 1% | [11]; at 3.7 µM 8% | [11]; at 11.0 µM 31%
active: [12]; at 100.0 µM 97% | [14]; at 33.0 µM 86% | [14]; at 100.0 µM 97% | [15]; at 100.0 µM 74% | [16]; at 33.0 µM 87% | [16]; [18] 78% | [16]; at 50.0 µM 90.5% | [16]; at 100.0 µM 98% | [2]; at 100.0 µM 78% | [8]; at 100.0 µM 86% | [9]; at 100.0 µM 92% | [10]; at 50.0 µM 84.5% | [11]; at 33.0 µM 72% | [11]; at 100.0 µM 97%
